# According to PubChem BioAssay:
# Active and inactive are the calls of the source.
# Test: A549 lung cancer cell viability effects, profiling panel, resazurin fluorescence, 24 h, PK04 Diversity Set (AID 1171); further: test concentration not given here
# Conditions: higher = more signal, called active from +8 up or from −8 down
row,SMILES,z-score
1,COc1cccc(C)c1NC(=O)O[C@H]1[C@H](OC(=O)Nc2ccccc2-c2ccccc2)[C@H](OC(=O)Nc2ccccc2-c2ccccc2)[C@@H](OC)O[C@@H]1CO,-1.11 (inactive)
2,C=C(COC)C(=O)CC[C@@H](OC(C)=O)c1cccc(OCCO)c1,0.387 (inactive)
3,C=CCNC(=O)[C@@H]1[C@H]2C(=O)O[C@H](c3ccccc3)[C@H](c3ccccc3)N2[C@H](c2ccc(OCCO)cc2)[C@@]12C(=O)N(C(=O)OCCOC)c1ccc(C#Cc3ccc(OC)cc3)cc12,0.927 (inactive)
4,CCCNC(=O)[C@@]1(C)c2ccccc2C(=O)N(c2ccc(C)cn2)[C@H]1c1ccc(CO)cc1,-0.407 (inactive)
5,CC(=O)NCCCC[C@@H]1NC(=O)[C@@H]2C[C@H](C(=O)NCCCCCN)[C@H](c3ccc(O)cc3)N2C1=O,-1.42 (inactive)
6,CC1CC/C=C\[C@H]2OC34C=CCN(Cc5ccccc5)C(=O)[C@H]3N(C(CO)C(C)C)C(=O)[C@@H]4C2C(=O)O1 (some centres not stated),0.0401 (inactive)
7,COc1ccc(CCNC(=O)[C@@]2(c3ccc([N+](=O)[O-])cc3)CC(=O)N(C3CCCCC3)[C@@H]2c2ccc(CO)cc2)cc1,1.28 (inactive)
8,C=CCC(OC(C)=O)[C@@H]1[C@@H](N(Cc2cccc3ccccc23)C(=O)Cc2ccc(OC)cc2)c2cc(OCCCO)ccc2N1C(=O)c1ccc(-c2ccccc2)cc1 (some centres not stated),0.48 (inactive)
9,COc1ccc([Si](C)(C)[C@@H]2[C@@H](CCO)O[C@]3(C(=O)N(Cc4ccccc4)c4ccc(NC(=O)[C@H](C)O)cc43)[C@H]2C)cc1,-3.3 (inactive)
10,[N-]=[N+]=Nc1ccccc1[C@@H]1OC(c2ccc(OCCCO)cc2)=N[C@]1(Cc1ccccc1)C(=O)O,1.2 (inactive)
11,COc1ccc([C@H]2OC[C@@H]3C[C@H](Cc4ccccc4)C(=O)N32)cc1,-0.116 (inactive)
12,CC(C)N1CC=CC23O[C@@H]4C=CCCOC(=O)C4[C@H]2C(=O)N(CCCO)[C@@H]3C1=O (some centres not stated),0.446 (inactive)
13,COc1ccc([Si](C)(C)[C@@H]2[C@@H](CCO)O[C@]3(C(=O)N(Cc4cccc(NC(=O)[C@H](C)O)c4)c4ccccc43)[C@H]2C)cc1,-5.11 (inactive)
14,NCCCCCNC(=O)[C@@H]1C[C@@H]2C(=O)N[C@@H](CCCCN)C(=O)N2[C@@H]1c1ccc(O)cc1,0.0497 (inactive)
15,C=CCN1Cc2ccccc2[C@@H]2OC(c3ccc(OCCCO)cc3)=N[C@]2(CC=C)C1=O,0.0576 (inactive)
16,C=CCNC(=O)[C@@H]1[C@H]2C(=O)O[C@H](c3ccccc3)[C@H](c3ccccc3)N2[C@H](c2ccccc2OCCO)[C@@]12C(=O)N(C(=O)OCCOC)c1ccc(C#CC3(O)CCCCCC3)cc12,-0.628 (inactive)
17,CC(C)N1C(=O)c2ccccc2[C@@H](C(=O)NCCN2CCOCC2)[C@@H]1c1ccc(CO)cc1,0.175 (inactive)
